From PubChem BioAssay (NCATS)
Results filed as inconclusive are left out. Activity calls are given as the source filed them. Unless noted, the call rests on the fitted dose curve; in most records, active means well fitted curve in the direction sought with a large enough effect; inconclusive means small, poorly fitted or top-dose-only effect, or another doubt; inactive means no such curve, though single readings can be large; an effect the other way counts as inactive or inconclusive.

Experiments:
C33A = assay: Primary qHTS to identify gynecologic anti-cancer compounds using libraries of approved drugs and bioactive compounds (AID 1345084); details: Gynecologic cancer cell panel viability, ATPlite luminescence, 48 h; series mostly up to 57.5 µM; further: nearly all actives have a fitted effect of over 55% in size; further: potency means the concentration at half of the fitted maximal effect; on activity change, negative = cytotoxicity: on the % scale 0 is the no-effect control and ±100 the full control effect
Outline: (§1)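 Measured: luminescence after ATPlite addition (15 min, RT). Exposure: 48 h, 37 C, 5% CO2.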

CAOV3 = assay: as above; details: Gynecologic cancer cell panel viability, ATPlite luminescence, 48 h; series mostly up to 57.5 µM
Outline: as §1

CASKI = assay: as above; details: Gynecologic cancer cell panel viability, ATPlite luminescence, 48 h; series mostly up to 57.5 µM
Outline: as §1

PA-1 = assay: as above; details: Gynecologic cancer cell panel viability, ATPlite luminescence, 48 h; series mostly up to 57.5 µM
Outline: as §1

SKOV3 = assay: as above; details: Gynecologic cancer cell panel viability, ATPlite luminescence, 48 h; series mostly up to 57.5 µM
Outline: as §1

Tov-21-G = assay: as above; details: Gynecologic cancer cell panel viability, ATPlite luminescence, 48 h; series mostly up to 57.5 µM
Outline: as §1

[1] = biological target: Cytochrome P450 2D6 (Homo sapiens) (UniProt P10635); assay: Cytochrome P450 family 2 subfamily D member 6 (CYP2D6) small molecule antagonists: luciferase biochemical (cell-free) qHTS assay (AID 1645840; active means well fitted curve in the direction sought with a large enough effect in the repeat runs; an effect the other way counts as inactive or inconclusive; further: nearly all actives have a fitted effect of over 55% in size; further: potency means the concentration at half of the fitted maximal effect; on activity change, negative = inhibition: on the % scale 0 is the no-effect control and ±100 the full control effect)
Outline: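 P450-Glo CYP2D6 system: proluciferin substrate converted by enzyme to luciferin, read by luminescence proportional to activity. Enzyme-substrate mix with compound 10 min at room temperature, then NADPH regeneration 1 h before detection reagent.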

[2] = biological target: Catechol O-methyltransferase (Homo sapiens) (UniProt P21964); assay: Confirmatory Screen for Target Class Profiling of Small Molecule Inhibitors of Methyltransferases (AID 1745852; calls by dose curve; on activity change, negative = inhibition: on the % scale 0 is the no-effect control and ±100 the full control effect); details: MTase-Glo luminescence, SAH detection, recombinant enzyme; measured here: COMT max response; stronger effect = lower value
[3] = biological target: Guanidinoacetate N-methyltransferase (Homo sapiens) (UniProt Q14353); assay: as above; details: activity change, negative = inhibition: at 57.3 µM (top of the series) unless noted
[4] = biological target: Nicotinamide N-methyltransferase (Homo sapiens) (UniProt P40261); assay: as above; details: MTase-Glo luminescence, SAH detection, recombinant enzyme; measured here: NNMT max response; stronger effect = lower value
[5] = biological target: Phenylethanolamine N-methyltransferase (Homo sapiens) (UniProt P11086); assay: as above; details: MTase-Glo luminescence, SAH detection, recombinant enzyme; measured here: PNMT max response; stronger effect = lower value
[6] = system: Zika virus NS2B-NS3 protease (unlinked complex); assay: Primary screen GU Rhodamine qHTS for Zika virus inhibitors: Unlinked NS2B-NS3 protease assay (AID 1347159); further: nearly all actives have a fitted effect of over 60% in size; further: potency means the concentration at half of the fitted maximal effect; on activity change, negative = inhibition: on the % scale 0 is the no-effect control and ±100 the full control effect
Outline: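 Percent inhibition came from the 15-min rise in Rhodamine110 fluorescence (1.5 microM substrate, ~15% conversion), normalized to no-inhibitor and no-enzyme wells and Hill-fitted. Unlinked protease, 25 nM, pH 8.0 Tris buffer; compounds up to 114 microM, 15-min preincubation.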

[7] = qHTS to identify inhibitors of the type 1 interferon - major histocompatibility complex class I in skeletal muscle: primary screen against the NCATS Mechanism Interrogation Plate v5.0 (MIPE) Libary (AID 1347411); further: potency means the concentration at half of the fitted maximal effect; nearly all actives have a fitted effect of over 65% in size
Outline: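 HLA-B HiBit myoblasts, dexamethasone-free medium + 4 ng/ml IFN-b, 24 h compound, 11-pt 1:3 from 46 uM final. Readout: Nano-Glo HiBiT lytic luminescence after 10 min lysis, RT.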

[8] = biological target: Cytochrome P450 2C9 (Homo sapiens) (UniProt P11712); assay: Cytochrome P450 family 2 subfamily C member 9 (CYP2C9) small molecule antagonists: luciferase biochemical (cell-free) qHTS assay (AID 1645842; active means well fitted curve in the direction sought with a large enough effect in the repeat runs; an effect the other way counts as inactive or inconclusive; further: on the % scale 0 is the no-effect control and ±100 the full control effect; nearly all actives have a fitted effect of over 55% in size)
Outline: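 P450-Glo CYP2C9 system: proluciferin substrate with enzyme in mix containing 0.4% BSA, 10 min at room temperature, then NADPH regeneration solution added and incubated 1 h at 37C. Detection reagent stopped reaction; luminescence read after 20 min as RLU.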

[9] = qHTS assay to identify inhibitors of the type 1 interferon - major histocompatibility complex class I in skeletal muscle: Counter screen cell viability and HiBit confirmation (AID 1347412); details: iHSKM muscle cells + IFN-b, HiBiT or CellTiter-Glo, 24 h; further: potency means the concentration at half of the fitted maximal effect; nearly all actives have a fitted effect of over 60% in size
Outline: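 HLA-B*08:01–HiBiT knock-in immortalized human myoblasts (C25cl48) stimulated with 4.0 ng/ml human IFN-beta and dosed with compound in a 12-point 1:3 titration (top final 46 uM). After 24 hrs at 37 C, HiBiT lytic luminescence or CellTiter Glo ATP read out.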

Sequence of Cytochrome P450 2D6 (Homo sapiens) (P10635 whole entry, looked up): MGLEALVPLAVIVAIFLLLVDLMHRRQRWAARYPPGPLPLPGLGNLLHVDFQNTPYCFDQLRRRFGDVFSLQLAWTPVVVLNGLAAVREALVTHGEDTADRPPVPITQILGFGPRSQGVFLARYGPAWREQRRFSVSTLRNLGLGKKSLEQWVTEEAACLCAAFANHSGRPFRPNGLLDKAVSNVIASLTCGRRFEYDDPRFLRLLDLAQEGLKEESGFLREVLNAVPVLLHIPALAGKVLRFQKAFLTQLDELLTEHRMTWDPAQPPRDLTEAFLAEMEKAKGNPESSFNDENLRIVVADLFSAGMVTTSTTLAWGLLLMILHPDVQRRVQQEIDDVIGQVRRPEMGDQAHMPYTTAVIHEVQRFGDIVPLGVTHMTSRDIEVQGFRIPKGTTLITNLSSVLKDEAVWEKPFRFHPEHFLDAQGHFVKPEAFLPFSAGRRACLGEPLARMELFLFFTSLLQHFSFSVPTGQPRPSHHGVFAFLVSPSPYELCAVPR
Sequence of Catechol O-methyltransferase (Homo sapiens) (P21964 whole entry, looked up): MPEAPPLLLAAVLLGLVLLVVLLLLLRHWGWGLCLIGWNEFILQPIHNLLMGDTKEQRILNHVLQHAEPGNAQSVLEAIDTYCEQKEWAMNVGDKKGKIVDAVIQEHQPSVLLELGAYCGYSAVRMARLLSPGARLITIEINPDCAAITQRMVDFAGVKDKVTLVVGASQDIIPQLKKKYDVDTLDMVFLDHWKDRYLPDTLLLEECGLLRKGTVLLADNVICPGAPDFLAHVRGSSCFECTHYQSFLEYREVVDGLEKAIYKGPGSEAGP
Sequence of Nicotinamide N-methyltransferase (Homo sapiens) (P40261 whole entry, looked up): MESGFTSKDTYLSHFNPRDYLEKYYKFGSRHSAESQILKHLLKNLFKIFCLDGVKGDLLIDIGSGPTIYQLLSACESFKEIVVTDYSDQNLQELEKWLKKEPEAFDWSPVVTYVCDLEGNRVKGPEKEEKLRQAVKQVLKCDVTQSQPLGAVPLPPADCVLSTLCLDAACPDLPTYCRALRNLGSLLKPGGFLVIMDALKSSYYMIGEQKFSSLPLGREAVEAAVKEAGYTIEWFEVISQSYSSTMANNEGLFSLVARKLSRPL
Sequence of Cytochrome P450 2C9 (Homo sapiens) (P11712 whole entry, looked up): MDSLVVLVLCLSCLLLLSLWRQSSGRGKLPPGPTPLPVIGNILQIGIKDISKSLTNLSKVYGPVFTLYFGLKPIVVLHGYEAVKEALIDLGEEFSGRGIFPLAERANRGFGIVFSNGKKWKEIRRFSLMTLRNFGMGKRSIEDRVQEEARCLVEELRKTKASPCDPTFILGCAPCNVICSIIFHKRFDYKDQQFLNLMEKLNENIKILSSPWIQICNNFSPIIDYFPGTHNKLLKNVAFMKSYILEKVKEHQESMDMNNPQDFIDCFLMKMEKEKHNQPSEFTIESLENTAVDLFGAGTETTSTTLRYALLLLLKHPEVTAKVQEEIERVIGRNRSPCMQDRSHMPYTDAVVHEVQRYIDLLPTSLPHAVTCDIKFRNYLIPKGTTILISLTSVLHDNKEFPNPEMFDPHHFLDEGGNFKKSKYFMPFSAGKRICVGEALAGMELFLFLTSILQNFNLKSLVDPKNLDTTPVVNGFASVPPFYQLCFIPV
Sequence of Phenylethanolamine N-methyltransferase (Homo sapiens) (P11086 whole entry, looked up): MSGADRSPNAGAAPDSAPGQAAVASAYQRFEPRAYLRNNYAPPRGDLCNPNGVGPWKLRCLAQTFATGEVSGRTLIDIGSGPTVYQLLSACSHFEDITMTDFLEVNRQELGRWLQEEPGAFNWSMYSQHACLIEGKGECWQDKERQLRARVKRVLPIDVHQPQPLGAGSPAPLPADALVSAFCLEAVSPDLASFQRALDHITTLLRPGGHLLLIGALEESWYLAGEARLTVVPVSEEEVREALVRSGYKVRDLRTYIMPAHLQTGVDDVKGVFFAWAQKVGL

C[N+]1(C)[C@@H]2CC[C@H]1CC(OC(=O)C(O)c1ccccc1)C2 (stereo partly specified)
inactive: Potency (C33A) | Potency (CAOV3) | Potency (CASKI) | Potency (PA-1) | Potency (SKOV3) | Potency (Tov-21-G)

Cc1cc(C)c(NC(=O)N(Cc2ccc3c(c2)Cc2ccccc2-3)C2CCCCCC2)c(C)c1
inactive: Potency [1] | Potency (C33A) | Potency (CAOV3) | Potency (CASKI) | Potency (PA-1) | Potency (SKOV3) | Potency (Tov-21-G)
-11.3%: activity change, negative = inhibition [3]
-14.1%: activity [5]
-9.37%: activity [2]
-15.8%: activity [4]

CCOC(=O)CCC(=O)O[C@H]1[C@H](O[C@@H]2[C@@H](C)[C@H](O[C@H]3C[C@@](C)(OC)[C@@H](O)[C@H](C)O3)[C@@H](C)C(=O)O[C@H](CC)[C@@](C)(O)[C@H](O)[C@@H](C)C(=O)[C@H](C)CC2(C)O)O[C@H](C)C[C@@H]1N(C)C (stereo partly specified)
inactive: Potency (C33A) | Potency (CASKI) | Potency (PA-1) | Potency (SKOV3) | Potency (Tov-21-G)

COc1ccc(-c2c(C)c(C(=O)NN3CCCCC3)nn2-c2ccc(Cl)cc2Cl)cc1
inactive: Potency (C33A) | Potency (CASKI) | Potency (PA-1) | Potency (SKOV3) | Potency (Tov-21-G)

C=C1C(=O)O[C@@H]2/C=C(/C)CC3C=C(C[C@H](OC(=O)/C(C)=C\C)[C@@H]12)C(=O)O3 (stereo partly specified)
inactive: Potency [6] | Potency (C33A) | Potency (CAOV3) | Potency (CASKI) | Potency (PA-1) | Potency (SKOV3) | Potency (Tov-21-G)

COc1cc2nc(-c3cc(F)ccc3O)nc(N[C@@H]3CNC[C@H]3C(C)(C)O)c2cc1OC
active: Potency [7] 3.7 µM | Potency ([9]; HiBiT) 8.83 µM | Potency ([9]; Viability) 31.3 µM
inactive: Potency [6] | Potency [8] | Potency (C33A) | Potency (CASKI) | Potency (PA-1) | Potency (SKOV3) | Potency (Tov-21-G)

COc1ccc2c3ccnc4ccc(=O)n(c2c1)c43
inactive: Potency [6] | Potency (C33A) | Potency (CAOV3)
active: Potency (PA-1) 25.1 µM

CC(CCC1(O)OC2CC3C4CC=C5CC(O[C@@H]6O[C@H](CO)[C@@H](O[C@@H]7O[C@H](CO)[C@@H](O)[C@H](O)[C@H]7O)[C@H](O)[C@H]6O[C@@H]6O[C@@H](C)[C@H](O)[C@@H](O)[C@H]6O)CCC5(C)C4CCC3(C)C2C1C)CO[C@@H]1O[C@H](CO)[C@@H](O)[C@H](O)[C@H]1O (stereo partly specified)
inactive: activity change, negative = cytotoxicity (C33A) 1.45% [at 11.6 µM] | activity change, negative = cytotoxicity (CAOV3) -3.93% [at 11.6 µM] | activity change, negative = cytotoxicity (CASKI) 1.26% [at 11.6 µM] | activity change, negative = cytotoxicity (PA-1) 4.42% [at 11.6 µM] | activity change, negative = cytotoxicity (SKOV3) -2.2% [at 11.6 µM] | activity change, negative = cytotoxicity (Tov-21-G) -1.21% [at 11.6 µM]

C=C1C(=O)O[C@@H]2[C@H]1[C@H](O)C[C@]1(C)[C@@H](O)CC=C(C)[C@@H]21
inactive: Potency [6] | Potency (C33A) | Potency (CASKI) | Potency (PA-1)

COc1cccc(NC[C@@H](O)Cn2c3ccc(Br)cc3c3cc(Br)ccc32)c1
inactive: Potency (C33A) | Potency (CASKI)
active: Potency [6] 44.7 µM | Potency [1] 8.49 µM

CC(C)COc1ccc(CNC(=O)N(Cc2ccc(F)cc2)C2CCN(C)CC2)cc1
inactive: Potency [6] | Potency (C33A) | Potency (Tov-21-G)
active: Potency [1] 5.35 µM

N#Cc1ccc2c(c1)CCN(CCC1CCC(NC(=O)c3ccnc4ccccc34)CC1)C2 (stereo unspecified)
inactive: Potency (CAOV3) | Potency (CASKI) | Potency (PA-1) | Potency (Tov-21-G)
active: Potency (SKOV3) 22.4 µM

O=C(/C=C/n1cnc(-c2cc(C(F)(F)F)cc(C(F)(F)F)c2)n1)NNc1cnccn1
active: Potency (PA-1) 10 µM
inactive: Potency (C33A) | Potency (CASKI)

COc1ccc(-c2cc(C(O)C3CCCCN3)c3ccccc3n2)cc1 (stereo unspecified)
active: Potency (SKOV3) 28.2 µM
inactive: Potency [6]
